Laboratory results published in the supplement of paper PMC10849652.
The full data set covers some 7,900 targets. This sample favours those with a hit. About 0.6% of all pairs of compound and target were hits.

Experiments:
Assay in all cases: log2 fold change, soluble protein after heating vs DMSO (PISA); higher = thermal stabilisation; K562 cells, 10 uM, 30 min; active = over 0.2 and 3.5 SD of the protein, either way, in both replicates (recomputed)
IRAK-1-4 Inhibitor I = compound: C1COCCN1CCN2C3=CC=CC=C3N=C2NC(=O)C4=CC(=CC=C4)[N+](=O)[O-] [IRAK-1-4 Inhibitor I]
Summary of the method: (§1)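 Aliquots of K562 cells (2×10^6 cells/mL) treated with 10 μM compound for 30 min were heated for 3 min over 48°C-58°C. After pooling and extraction in PBS with 0.5% NP-40 at 4°C, soluble protein from a 21,000xg, 90 min spin was quantified by TMTpro 16plex LC-MS/MS with channel sums equalised. Thermal stability is expressed against control samples, from duplicates, as a log2 fold change.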

ibrutinib = compound: C=CC(=O)N1CCC[C@@H](n2nc(-c3ccc(Oc4ccccc4)cc3)c3c(N)ncnc32)C1 [ibrutinib]
Summary of the method: as §1

[1] = compound: CC(=O)c1cnc2ccc(-c3cc(Cl)c(O)c(Cl)c3)nc2c1N[C@H]1CC[C@H](CN(C)C)CC1
Summary of the method: as §1

ralimetinib = compound: CC(C)(C)Cn1c(N)nc2ccc(-c3[nH]c(C(C)(C)C)nc3-c3ccc(F)cc3)nc21 [ralimetinib]
Summary of the method: as §1

[2] = compound: CC(C)(O)CC(=O)NCCn1ccc2ncnc(Nc3ccc(Oc4cccc(C(F)(F)F)c4)c(Cl)c3)c21
Summary of the method: as §1

[3] = compound: CC(C)C1=C2N=C(C=C(N2N=C1)NCC3=CC=CC=C3)NCCCCCCN
Summary of the method: as §1

[4] = compound: CC(C)C[C@@H](C=O)NC(=O)[C@H](CC(C)C)NC(=O)[C@H](CC(C)C)NC(=O)OCc1ccccc1
Summary of the method: as §1

pinometostat = compound: CC(C)N(C[C@H]1O[C@@H](n2cnc3c(N)ncnc32)[C@H](O)[C@@H]1O)[C@H]1C[C@@H](CCc2nc3cc(C(C)(C)C)ccc3[nH]2)C1 [pinometostat]
Summary of the method: as §1

[5] = compound: CC1=C(C(CC(=O)N1)C2=CC=C(C=C2)C(F)(F)F)C(=O)NC3=C(C=C4C(=C3)C=NN4)F
Summary of the method: as §1

[6] = compound: CC1=C(C2=C(C=C1)C(=O)C3=CC=CC=C3N2CCCN)C
Summary of the method: as §1

[7] = compound: CC1=C(C=C(C=C1)NC(=O)C2=CC(=CC=C2)C(C)(C)C#N)NC3=CC4=C(C=C3)N=CN(C4=O)C
Summary of the method: as §1

[8] = compound: CC1=C(C=C(C=C1)NC(=O)C2=CC(=CC=C2)N(C)C)NC(=O)C3=CC=C(C=C3)O
Summary of the method: as §1

[9] = compound: CC1=CC=C(C=C1)SC2=C3C=C(SC3=CN=C2)C(=O)N
Summary of the method: as §1

[10] = compound: CC1=NC(=CC=C1)C2=C(N=C(N2)C(C)(C)C)C3=CC4=NC=CN=C4C=C3
Summary of the method: as §1

Nexturastat A = compound: CCCCN(Cc1ccc(C(=O)NO)cc1)C(=O)Nc1ccccc1 [Nexturastat A]
Summary of the method: as §1

vemurafenib = compound: CCCS(=O)(=O)Nc1ccc(F)c(C(=O)c2c[nH]c3ncc(-c4ccc(Cl)cc4)cc23)c1F [vemurafenib]
Summary of the method: as §1

[11] = compound: CCCS(=O)(=O)Nc1ccc(F)c(C(=O)c2c[nH]c3ncc(Cl)cc23)c1F
Summary of the method: as §1

[12] = compound: CCCc1cc(C)[nH]c(=O)c1CNC(=O)c1cc(-c2ccnc(N3CCN(C)CC3)c2)cc2c1cnn2C(C)C
Summary of the method: as §1

givinostat = compound: CCN(CC)Cc1ccc2cc(COC(=O)Nc3ccc(C(=O)NO)cc3)ccc2c1 [givinostat]
Summary of the method: as §1

barasertib = compound: CCN(CCCOc1ccc2c(Nc3cc(CC(=O)Nc4cccc(F)c4)[nH]n3)ncnc2c1)CCOP(=O)(O)O [barasertib]
Summary of the method: as §1

Measured: log2 fold change

CAVIN1 (UniProt Q6NZI2)
inactive: IRAK-1-4 Inhibitor I -0.064 | ibrutinib -0.002 | [1] 0.011 | ralimetinib 0.393 | [2] 0 | [3] -0.156 | [4] -0.011 | pinometostat 0.2 | [5] 0.06 | [7] 0.024 | [8] -0.066 | [9] -0.051 | [10] -0.027 | Nexturastat A 0.186 | vemurafenib -0.068 | [11] -0.047 | [12] 0.073 | givinostat 0.041 | barasertib -0.058
active: [6] -0.437

CALB1 (UniProt P05937)
active: [3] -0.245
inactive: IRAK-1-4 Inhibitor I 0.016 | ibrutinib -0.033 | [1] 0.017 | ralimetinib -0.078 | [2] -0.052 | [4] -0.017 | pinometostat -0.043 | [5] 0.055 | [6] -0.148 | [7] -0.004 | [8] 0.032 | [9] 0.027 | [10] 0.042 | Nexturastat A -0.023 | vemurafenib 0.057 | [11] 0.019 | [12] 0.011 | givinostat -0.031 | barasertib 0.037

CEPT1 (UniProt Q9Y6K0)
active: [3] -0.466
inactive: IRAK-1-4 Inhibitor I 0.035 | ibrutinib -0.014 | [1] 0.072 | ralimetinib -0.026 | [2] 0.073 | [4] -0.118 | pinometostat -0.016 | [5] 0.023 | [6] 0.118 | [7] 0.048 | [8] 0.068 | [9] 0.005 | [10] 0.069 | Nexturastat A -0.123 | vemurafenib 0.123 | [11] 0.016 | [12] -0.122 | givinostat -0.023 | barasertib 0.013

CCNK isoform 4 (UniProt O75909)
inactive: IRAK-1-4 Inhibitor I -0.143 | ibrutinib 0.02 | [1] -0.058 | ralimetinib 0.031 | [2] -0.007 | [3] -0.008 | [4] 0.045 | pinometostat 0.15 | [5] -0.046 | [6] -0.047 | [7] 0 | [8] 0.032 | [9] -0.032 | [10] -0.011 | Nexturastat A 0.024 | vemurafenib -0.088 | [11] 0 | [12] 0.038 | givinostat 0.014 | barasertib -0.063

CSK (UniProt P41240)
Sequence of UniProt P41240 (P41240 whole entry, looked up): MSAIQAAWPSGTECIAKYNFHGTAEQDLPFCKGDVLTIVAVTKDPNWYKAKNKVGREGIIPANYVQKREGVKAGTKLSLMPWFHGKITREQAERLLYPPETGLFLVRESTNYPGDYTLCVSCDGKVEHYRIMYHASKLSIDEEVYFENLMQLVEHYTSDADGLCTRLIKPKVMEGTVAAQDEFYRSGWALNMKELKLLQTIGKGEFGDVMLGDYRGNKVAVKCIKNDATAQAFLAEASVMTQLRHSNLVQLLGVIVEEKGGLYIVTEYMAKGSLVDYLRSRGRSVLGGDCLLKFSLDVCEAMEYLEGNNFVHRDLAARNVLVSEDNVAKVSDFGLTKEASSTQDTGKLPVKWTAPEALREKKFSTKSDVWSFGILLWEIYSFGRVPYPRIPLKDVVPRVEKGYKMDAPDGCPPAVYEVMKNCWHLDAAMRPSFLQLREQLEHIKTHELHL
active: [7] 0.325
inactive: IRAK-1-4 Inhibitor I -0.016 | ibrutinib 0.074 | [1] 0.111 | ralimetinib 0.011 | [2] -0.034 | [3] -0.131 | [4] 0.031 | pinometostat 0 | [5] -0.016 | [6] -0.011 | [8] -0.091 | [9] -0.01 | [10] 0.019 | Nexturastat A -0.046 | vemurafenib 0.072 | [11] 0.054 | [12] 0.034 | givinostat 0.035 | barasertib 0.004

CDK5 (UniProt Q00535)
inactive: IRAK-1-4 Inhibitor I 0.008 | ibrutinib -0.009 | [1] 0.038 | ralimetinib 0.032 | [2] -0.07 | [3] -0.021 | [4] 0.043 | pinometostat 0.024 | [5] 0.038 | [6] 0.028 | [7] -0.053 | [8] -0.009 | [9] 0.001 | [10] -0.008 | Nexturastat A -0.002 | vemurafenib 0.031 | [11] 0.058 | [12] 0.078 | givinostat 0.003

CDAN1 (UniProt Q8IWY9)
Sequence of UniProt Q8IWY9 (Q8IWY9 whole entry, looked up): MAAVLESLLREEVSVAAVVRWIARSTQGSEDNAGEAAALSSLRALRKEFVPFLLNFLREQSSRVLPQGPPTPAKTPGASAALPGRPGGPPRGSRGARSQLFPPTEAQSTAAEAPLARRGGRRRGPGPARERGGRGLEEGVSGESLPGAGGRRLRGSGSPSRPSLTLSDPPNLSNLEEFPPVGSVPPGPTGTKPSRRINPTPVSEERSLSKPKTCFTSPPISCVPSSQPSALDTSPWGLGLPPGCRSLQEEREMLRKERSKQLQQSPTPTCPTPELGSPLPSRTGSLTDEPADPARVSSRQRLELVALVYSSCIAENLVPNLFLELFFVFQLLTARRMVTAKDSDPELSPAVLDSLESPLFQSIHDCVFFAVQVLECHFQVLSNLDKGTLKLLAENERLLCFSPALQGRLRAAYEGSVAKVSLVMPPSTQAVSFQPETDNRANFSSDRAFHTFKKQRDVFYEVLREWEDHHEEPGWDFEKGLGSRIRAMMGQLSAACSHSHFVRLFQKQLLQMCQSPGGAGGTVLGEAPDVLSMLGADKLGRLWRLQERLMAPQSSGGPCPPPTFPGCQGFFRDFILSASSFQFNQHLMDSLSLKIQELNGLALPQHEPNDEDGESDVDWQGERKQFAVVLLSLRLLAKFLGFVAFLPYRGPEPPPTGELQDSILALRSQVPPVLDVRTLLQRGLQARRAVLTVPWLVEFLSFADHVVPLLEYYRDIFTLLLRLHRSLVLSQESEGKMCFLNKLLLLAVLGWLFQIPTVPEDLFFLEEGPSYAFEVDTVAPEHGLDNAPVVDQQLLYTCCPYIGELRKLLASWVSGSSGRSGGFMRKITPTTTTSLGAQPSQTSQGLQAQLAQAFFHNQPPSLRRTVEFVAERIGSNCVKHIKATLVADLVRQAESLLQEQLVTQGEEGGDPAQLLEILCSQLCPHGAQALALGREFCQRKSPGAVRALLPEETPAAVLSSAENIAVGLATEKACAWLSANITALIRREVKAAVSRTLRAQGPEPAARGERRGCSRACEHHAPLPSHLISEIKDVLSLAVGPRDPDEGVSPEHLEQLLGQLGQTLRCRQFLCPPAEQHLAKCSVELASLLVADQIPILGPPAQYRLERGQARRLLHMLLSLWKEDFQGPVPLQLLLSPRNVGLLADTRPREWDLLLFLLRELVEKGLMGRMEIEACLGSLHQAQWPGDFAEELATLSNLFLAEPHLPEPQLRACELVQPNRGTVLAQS
active: [6] -0.398
inactive: IRAK-1-4 Inhibitor I 0.057 | ibrutinib -0.001 | [1] -0.044 | ralimetinib -0.036 | [2] -0.168 | [3] -0.051 | [4] -0.006 | pinometostat 0.026 | [5] 0.009 | [7] 0.039 | [8] 0.046 | [9] -0.071 | [10] -0.022 | Nexturastat A -0.192 | vemurafenib -0.067 | [11] 0.077 | [12] 0.022 | givinostat 0.023 | barasertib 0.002

COX15 (UniProt Q7KZN9)
Sequence of UniProt Q7KZN9 (Q7KZN9 whole entry, looked up): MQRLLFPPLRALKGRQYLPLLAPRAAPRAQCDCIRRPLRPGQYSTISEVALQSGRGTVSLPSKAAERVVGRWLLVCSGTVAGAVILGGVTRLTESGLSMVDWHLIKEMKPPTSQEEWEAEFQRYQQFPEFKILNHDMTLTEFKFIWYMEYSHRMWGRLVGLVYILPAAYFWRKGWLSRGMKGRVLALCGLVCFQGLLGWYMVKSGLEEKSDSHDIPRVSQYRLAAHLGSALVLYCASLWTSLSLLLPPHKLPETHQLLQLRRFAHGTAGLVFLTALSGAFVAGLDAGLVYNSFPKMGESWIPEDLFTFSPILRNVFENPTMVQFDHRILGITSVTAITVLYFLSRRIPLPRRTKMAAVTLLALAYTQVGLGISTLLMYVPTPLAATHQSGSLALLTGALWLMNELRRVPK
inactive: IRAK-1-4 Inhibitor I 0.022 | ibrutinib -0.04 | [1] 0.027 | ralimetinib -0.03 | [2] -0.036 | [3] -0.04 | [4] 0.001 | pinometostat -0.022 | [5] -0.004 | [6] 0.008 | [7] 0.05 | [8] 0.024 | [9] 0.001 | [10] 0.003 | Nexturastat A -0.113 | vemurafenib 0.005 | [11] 0.015 | [12] -0.077 | givinostat -0.008 | barasertib 0.009

CCNB1 (UniProt P14635)
Sequence of UniProt P14635 (P14635 whole entry, looked up): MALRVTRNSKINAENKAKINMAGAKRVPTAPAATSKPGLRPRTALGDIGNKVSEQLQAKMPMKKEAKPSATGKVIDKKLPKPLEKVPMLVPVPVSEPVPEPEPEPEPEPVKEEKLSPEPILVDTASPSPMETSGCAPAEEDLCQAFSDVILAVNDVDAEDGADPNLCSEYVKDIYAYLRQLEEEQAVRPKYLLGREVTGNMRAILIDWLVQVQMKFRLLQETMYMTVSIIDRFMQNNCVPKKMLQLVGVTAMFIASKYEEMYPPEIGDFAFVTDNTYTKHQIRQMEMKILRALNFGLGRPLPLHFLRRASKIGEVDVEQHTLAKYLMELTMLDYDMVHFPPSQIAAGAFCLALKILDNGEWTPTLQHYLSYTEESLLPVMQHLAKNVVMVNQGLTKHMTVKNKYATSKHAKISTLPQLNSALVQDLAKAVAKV
inactive: IRAK-1-4 Inhibitor I 0.035 | ibrutinib -0.024 | ralimetinib -0.016 | [2] -0.005 | [3] -0.014 | [4] 0.006 | pinometostat -0.018 | [5] -0.007 | [6] 0.007 | [7] 0.021 | [8] -0.043 | [9] 0.011 | [10] 0 | Nexturastat A 0.017 | vemurafenib 0.03 | [11] 0.008 | [12] -0.033 | givinostat 0.007 | barasertib -0.007
active: [1] -0.221

CSNK2A1 (UniProt P68400)
Sequence of UniProt P68400 (P68400 whole entry, looked up): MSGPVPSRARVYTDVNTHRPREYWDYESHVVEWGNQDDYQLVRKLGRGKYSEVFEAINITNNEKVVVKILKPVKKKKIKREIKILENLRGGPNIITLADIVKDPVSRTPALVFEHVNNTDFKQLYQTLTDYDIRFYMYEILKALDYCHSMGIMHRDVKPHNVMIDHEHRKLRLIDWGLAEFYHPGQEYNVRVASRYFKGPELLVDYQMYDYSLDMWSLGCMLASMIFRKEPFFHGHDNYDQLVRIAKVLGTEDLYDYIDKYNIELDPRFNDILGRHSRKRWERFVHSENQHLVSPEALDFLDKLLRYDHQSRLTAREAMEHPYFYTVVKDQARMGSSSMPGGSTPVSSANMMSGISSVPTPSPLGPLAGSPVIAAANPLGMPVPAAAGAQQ
inactive: IRAK-1-4 Inhibitor I 0.022 | ibrutinib 0.029 | ralimetinib -0.082 | [2] 0.006 | [3] -0.064 | [4] -0.021 | pinometostat 0.103 | [5] 0.004 | [6] 0.159 | [7] -0.047 | [8] -0.004 | [9] -0.044 | [10] 0.025 | Nexturastat A 0.034 | vemurafenib 0.006 | [11] 0.008 | [12] -0.018 | givinostat -0.003 | barasertib -0.024
active: [1] 0.245

C9orf64 (UniProt Q5T6V5)
Sequence of UniProt Q5T6V5 (Q5T6V5 whole entry, looked up): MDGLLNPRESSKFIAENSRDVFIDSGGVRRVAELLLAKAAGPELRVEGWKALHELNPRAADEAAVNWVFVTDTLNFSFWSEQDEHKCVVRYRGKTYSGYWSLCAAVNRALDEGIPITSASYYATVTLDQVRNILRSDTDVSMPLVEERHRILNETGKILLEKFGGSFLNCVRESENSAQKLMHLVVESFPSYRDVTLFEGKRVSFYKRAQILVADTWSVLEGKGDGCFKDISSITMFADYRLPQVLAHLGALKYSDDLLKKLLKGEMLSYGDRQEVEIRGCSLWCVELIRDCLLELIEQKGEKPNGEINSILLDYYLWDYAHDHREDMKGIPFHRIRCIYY
inactive: IRAK-1-4 Inhibitor I -0.041 | ibrutinib -0.03 | [1] -0.019 | ralimetinib -0.018 | [2] -0.181 | [3] -0.288 | [4] 0.012 | pinometostat 0.053 | [5] 0.02 | [6] -0.097 | [7] 0.014 | [8] -0.014 | [9] 0.029 | [10] 0.001 | Nexturastat A 0.029 | vemurafenib -0.032 | [11] 0.079 | [12] -0.036 | givinostat 0.064 | barasertib 0.08

CPT1A (UniProt P50416)
inactive: IRAK-1-4 Inhibitor I -0.163 | ibrutinib -0.024 | [1] -0.103 | ralimetinib 0.05 | [2] 0.049 | [3] 0.195 | [4] -0.03 | pinometostat 0.06 | [5] -0.109 | [6] -0.047 | [7] 0.069 | [8] -0.077 | [9] -0.054 | [10] -0.114 | Nexturastat A 0.083 | vemurafenib 0.11 | [11] 0.022 | [12] 0.09 | givinostat 0.048 | barasertib 0.01

C16orf58 (UniProt Q96GQ5)
inactive: IRAK-1-4 Inhibitor I 0.031 | ibrutinib -0.022 | [1] 0.01 | ralimetinib -0.017 | [2] -0.045 | [3] -0.199 | [4] 0.001 | pinometostat 0.005 | [5] 0.001 | [6] 0.045 | [7] -0.04 | [8] 0.001 | [9] 0.021 | [10] 0.003 | Nexturastat A -0.049 | vemurafenib -0.007 | [11] 0.005 | [12] -0.075 | givinostat -0.012 | barasertib -0.011

CNTN4 (UniProt Q8IWV2)
Sequence of UniProt Q8IWV2 (Q8IWV2 whole entry, looked up): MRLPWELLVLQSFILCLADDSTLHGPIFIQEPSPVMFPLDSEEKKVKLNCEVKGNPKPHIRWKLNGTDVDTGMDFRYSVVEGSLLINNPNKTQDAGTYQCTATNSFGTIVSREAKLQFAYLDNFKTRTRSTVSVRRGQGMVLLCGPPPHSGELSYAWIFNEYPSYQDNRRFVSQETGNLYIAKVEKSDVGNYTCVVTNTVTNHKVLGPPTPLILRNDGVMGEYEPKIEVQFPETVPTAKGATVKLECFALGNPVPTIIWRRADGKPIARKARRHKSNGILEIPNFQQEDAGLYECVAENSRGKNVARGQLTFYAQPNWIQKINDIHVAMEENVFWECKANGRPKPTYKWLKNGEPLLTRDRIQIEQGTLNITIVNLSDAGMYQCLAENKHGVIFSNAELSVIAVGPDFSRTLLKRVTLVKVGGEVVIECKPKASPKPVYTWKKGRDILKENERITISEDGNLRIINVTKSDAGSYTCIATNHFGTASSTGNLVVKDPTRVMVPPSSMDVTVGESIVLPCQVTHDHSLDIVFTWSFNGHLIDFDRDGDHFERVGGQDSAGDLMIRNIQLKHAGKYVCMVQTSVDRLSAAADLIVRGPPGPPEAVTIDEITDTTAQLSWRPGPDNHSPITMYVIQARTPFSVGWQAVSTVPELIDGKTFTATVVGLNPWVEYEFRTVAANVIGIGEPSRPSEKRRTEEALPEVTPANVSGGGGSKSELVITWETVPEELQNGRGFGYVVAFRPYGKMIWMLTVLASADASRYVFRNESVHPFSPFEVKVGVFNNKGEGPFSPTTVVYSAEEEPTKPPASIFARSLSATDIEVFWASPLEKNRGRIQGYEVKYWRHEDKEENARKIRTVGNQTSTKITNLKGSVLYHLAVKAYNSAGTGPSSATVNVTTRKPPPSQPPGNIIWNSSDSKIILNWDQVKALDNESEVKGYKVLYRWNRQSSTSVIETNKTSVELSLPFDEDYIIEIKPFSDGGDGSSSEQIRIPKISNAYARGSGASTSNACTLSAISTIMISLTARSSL
inactive: IRAK-1-4 Inhibitor I 0.049 | ibrutinib 0.023 | [1] 0.065 | ralimetinib 0.025 | [2] -0.108 | [3] 0.195 | [4] 0.044 | pinometostat -0.027 | [5] -0.014 | [6] 0.137 | [7] -0.053 | [8] 0 | [9] 0.035 | [10] -0.244 | Nexturastat A 0.342 | vemurafenib -0.038 | [11] 0.058 | [12] 0.364 | givinostat 0.278 | barasertib 0.055

CHMP4C (UniProt Q96CF2)
Sequence of UniProt Q96CF2 (Q96CF2 whole entry, looked up): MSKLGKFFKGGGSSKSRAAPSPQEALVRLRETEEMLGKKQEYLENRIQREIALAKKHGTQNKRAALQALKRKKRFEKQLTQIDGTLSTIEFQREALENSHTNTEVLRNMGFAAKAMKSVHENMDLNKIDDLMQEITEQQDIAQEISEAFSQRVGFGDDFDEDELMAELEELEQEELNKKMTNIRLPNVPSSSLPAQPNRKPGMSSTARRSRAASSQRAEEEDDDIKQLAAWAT
active: Nexturastat A 0.443
inactive: IRAK-1-4 Inhibitor I 0.097 | ibrutinib -0.022 | [1] -0.028 | ralimetinib -0.087 | [2] -0.018 | [3] -0.099 | [4] 0.039 | pinometostat -0.095 | [5] 0.021 | [6] -0.019 | [7] -0.173 | [8] -0.01 | [9] 0.02 | [10] 0.081 | vemurafenib 0.019 | [11] -0.022 | [12] -0.021 | givinostat -0.07 | barasertib 0.01

CPQ (UniProt Q9Y646)
Sequence of UniProt Q9Y646 (Q9Y646 whole entry, looked up): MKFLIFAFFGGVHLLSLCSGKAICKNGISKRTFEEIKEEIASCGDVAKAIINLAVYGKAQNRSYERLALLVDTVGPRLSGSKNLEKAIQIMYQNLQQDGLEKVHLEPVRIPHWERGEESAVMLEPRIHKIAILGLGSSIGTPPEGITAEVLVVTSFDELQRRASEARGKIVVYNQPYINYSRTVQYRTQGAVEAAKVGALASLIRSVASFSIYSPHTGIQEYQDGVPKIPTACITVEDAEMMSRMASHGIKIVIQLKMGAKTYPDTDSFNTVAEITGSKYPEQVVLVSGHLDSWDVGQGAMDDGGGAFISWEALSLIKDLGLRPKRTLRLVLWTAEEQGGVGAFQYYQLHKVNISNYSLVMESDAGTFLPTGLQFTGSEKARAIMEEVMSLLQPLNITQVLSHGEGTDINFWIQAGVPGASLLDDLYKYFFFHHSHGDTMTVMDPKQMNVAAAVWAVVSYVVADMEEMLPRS
inactive: IRAK-1-4 Inhibitor I 0.095 | ibrutinib 0.01 | [1] -0.034 | ralimetinib -0.011 | [2] 0.003 | [3] 0.049 | [4] -0.032 | pinometostat 0.007 | [5] 0.023 | [6] 0.006 | [7] 0.001 | [8] 0.025 | [9] -0.005 | [10] -0.005 | Nexturastat A -0.016 | vemurafenib 0.043 | [11] 0.006 | [12] 0.024 | givinostat 0.011 | barasertib -0.002
